“And” between values parts separate entries of the source, which are not always exact repeats. Equal entries are not always repeated. Hit rate of the full screen: of about 5,500 compounds, about 2,000 (36%) were called active. Another 18% or so got no clear call; they are omitted. No stated cut-off is given here; in the data, active means normalized growth mostly below about 0.91 (no sharp cut-off); inconclusive means no clear call, values can overlap the other calls; inactive means mostly above about 0.92. Some of the results follow.
Assay: chemical genetic growth profiling, strain panel (AID 1159580);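 further: tested at 20 µM; growth read once vehicle control cultures reached saturation at 30 °C; 1 = growth at the plate median or of vehicle wells; lower values mean less growth of the strain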
Details: S. cerevisiae deletion strains, growth OD

Measured: normalized growth

CC(CN1c2ccccc2Sc2ccccc21)N(C)C (configuration not stated)
active: locus YAL021C, strain ccr4, hits give low values 0.902 | locus YAL026C, strain drs2, hits give low values 0.721 | locus YDR101C, strain arx1, hits give low values 0.914 | locus YDR137W, strain rgp1, hits give low values 1.25 [resistant] | locus YER015W, strain faa2, hits give low values 0.901 | locus YER155C, strain BEM2 (second series), hits give low values 0.816 | locus YFR010W, strain ubp6, hits give low values 0.88 | locus YGL240W, strain doc1, hits give low values 0.864 | locus YJL166W, strain qcr8, hits give low values 0.896
inactive: locus YAL030W, strain snc1, hits give low values 0.973 | locus YAL040C, strain CLN3, hits give low values 0.985 | locus YBL061C, strain skt5, hits give low values 0.924 | locus YBR009C, strain hhf1, hits give low values 0.954 | locus YBR021W, strain FUR4, hits give low values 0.938 | locus YBR023C, strain chs3, hits give low values 0.927 | locus YBR171W, strain sec66, hits give low values 0.988 | locus YBR229C, strain ROT2, hits give low values 0.95 | locus YBR231C, strain swc5, hits give low values 0.95 | locus YBR279W, strain paf1, hits give low values 0.966 | locus YCL011C, strain gbp2, hits give low values 0.981 | locus YCL016C, strain dcc1, hits give low values 0.975 | locus YCL061C, strain MRC1 (second series), hits give low values 0.998 | locus YCL069W, strain vba3, hits give low values 0.938 | locus YCR088W, strain abp1, hits give low values 0.988 | locus YDL005C, strain med2, hits give low values 1 | locus YDL035C, strain GPR1, hits give low values 0.966 | locus YDL040C, strain nat1, hits give low values 0.982 | locus YDL074C, strain BRE1, hits give low values 0.906 | locus YDL101C, strain DUN1, hits give low values 0.944 | locus YDL134C, strain PPH21, hits give low values 0.979 | locus YDL185W, strain tfp1, hits give low values 0.978 | locus YDL192W, strain arf1, hits give low values 0.982 | locus YDR001C, strain nth1, hits give low values 0.983 | locus YDR069C, strain doa4, hits give low values 0.946 | locus YDR150W, strain NUM1, hits give low values 0.99 | locus YDR159W, strain sac3, hits give low values 0.968 | locus YDR162C, strain NBP2, hits give low values 0.982 | locus YDR195W, strain ref2 1.14 | locus YDR297W, strain sur2, hits give low values 0.937 | locus YDR318W, strain mcm21, hits give low values 0.95 | locus YDR334W, strain swr1, hits give low values 0.985 | locus YDR335W, strain msn5, hits give low values 0.94 | locus YDR363W, strain ESC2, hits give low values 0.993 | locus YDR388W, hits give low values 0.977 | locus YDR392W, strain spt3, hits give low values 1.07 | locus YDR502C, strain sam2, hits give low values 0.948 | locus YEL003W, strain gim4, hits give low values 0.926 | locus YEL037C, strain rad23, hits give low values 0.972 | locus YEL061C, strain CIN8 (second series), hits give low values 0.975 | locus YEL061C, strain CIN8, hits give low values 0.977 | locus YER002W, strain NOP16, hits give low values 0.978 | locus YER016W, strain bim1, hits give low values 0.988 | locus YER110C, hits give low values 0.971 | locus YER111C, strain swi4, hits give low values 0.98 | locus YER155C, strain BEM2, hits give low values 0.987 | locus YER167W, strain BCK2, hits give low values 0.986 | locus YGL078C, strain dbp3, hits give low values 0.972 | locus YGL086W, strain mad1, hits give low values 0.936 | locus YGL167C, strain pmr1, hits give low values 0.987 | locus YGL173C, strain kem1, hits give low values 0.926 | locus YGL227W, strain vid30, hits give low values 0.974 | locus YGL248W, strain PDE1, hits give low values 0.945 | locus YGL253W, strain hxk2, hits give low values 0.963 | locus YGR135W, strain pre9, hits give low values 1 | locus YGR229C, strain SMI1, hits give low values 0.954 and 0.981 | locus YGR252W, strain gcn5, hits give low values 0.815 | locus YHR013C, strain ard1, hits give low values 1.01 | locus YHR027C, strain rpn1, hits give low values 0.927 | locus YHR030C, strain SLT2, hits give low values 0.99 and 1.04 | locus YHR079C, strain IRE1 (second series), hits give low values 0.957 | locus YHR079C, strain IRE1, hits give low values 1.07 | locus YHR094C, strain hxt1, hits give low values 0.974 | locus YHR129C, strain ARP1, hits give low values 0.985 | locus YHR142W, strain chs7, hits give low values 0.879 | locus YHR200W, strain rpn10, hits give low values 0.966 | locus YIL066C, strain RNR3, hits give low values 0.917 | locus YIL073C, strain SPO22, hits give low values 0.968 | locus YIL125W, strain kgd1, hits give low values 0.963 | locus YIR030C, strain dcg1, hits give low values 0.98 | locus YJL092W, strain hpr5, hits give low values 0.949 | locus YJL095W, strain BCK1 (second series), hits give low values 0.96 | locus YJL095W, strain BCK1, hits give low values 0.906 and 1.01 | locus YJL115W, strain asf1, hits give low values 0.974 | locus YJL129C, strain trk1, hits give low values 1.02 | locus YJL134W, strain LCB3, hits give low values 0.984 | locus YJL154C, strain vps35, hits give low values 0.973 | locus YJL164C, strain tpk1, hits give low values 0.964 | locus YJL168C, strain set2, hits give low values 0.983 | locus YJL187C, strain SWE1 (second series), hits give low values 0.894 | locus YJR043C, strain POL32, hits give low values 0.968 | locus YJR066W, strain TOR1, hits give low values 0.972 | locus YJR075W, strain HOC1, hits give low values 0.981 and 1.01
